Assay [1] can be described thus: qHTS assay for small molecule agonists of the p53 signaling pathway (AID 651631; calls by dose curve; note: nearly all actives have a fitted effect of over 15% in size; note: potency is the fitted concentration of half-maximal effect). The essentials:
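Quantitative high-throughput format: 4,000 p53RE-bla HCT-116 cells/well, 5 h pre-incubation, 16 h compound exposure at 37 °C, 2 h room-temperature substrate step, fluorescence intensity measured.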

Assay [2] can be described thus: qHTS assay for small molecules that induce genotoxicity in human embryonic kidney cells expressing luciferase-tagged ATAD5 (AID 651632). Note: nearly all actives have a fitted effect of over 15% in size. The procedure, abridged:
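Luminescent reporter readout, HEK293T ATAD5-luc line: 16 hr drug exposure (37C, 5% CO2) followed by Amplite, 30 min RT.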
In general terms: qHTS replaces the single test concentration by a dilution series.

Assay [3] in a line: qHTS assay for small molecules that induce genotoxicity in human embryonic kidney cells expressing luciferase-tagged ATAD5 - cell viability (AID 651634; calls by dose curve; note: nearly all actives have a fitted effect of over 25% in size). The procedure, abridged:
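Viability read: CellTiter-Fluor fluorescence, 30 min at 37C. Cells: HEK293T, luciferase-tagged ATAD5. Exposure: 15.5 hr, 37C, 5% CO2, compound or DMSO vehicle.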

Assay [4] is described as follows: qHTS assay for small molecule disruptors of the mitochondrial membrane potential - cell viability (AID 720634; calls by dose curve;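 note: human HepG2 liver cancer cells; series mostly up to about 83 µM; nearly all actives have a fitted effect of over 20% in size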). The procedure, abridged: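 HepG2, 1 hr compound, 37 C. ATP luminescence via CellTiter-Glo, 30 min RT, same well as m-MPI.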
A short description of assay [5]: qHTS assay to test for compound auto fluorescence at 590 nm (red) in HepG2 cells (AID 720674). The procedure, abridged: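 Compound auto-fluorescence is scored relative to Rose Bengal sodium, measured at 540/590 nm in live HepG2 cultures after 1 hr compound contact (37 C, 5% CO2).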
The nature of assay [6]: qHTS assay to test for compound auto fluorescence at 535 nm (green) in HepG2 cells (AID 720675).
The nature of assay [7]: qHTS assay to test for compound auto fluorescence at 460 nm (blue) in HEK293 cells (AID 720678). The essentials:
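HEK293, 2,000 cells/well, 10% dialyzed FBS; attach 4-5 hr 37C; pin compound or DMSO; o/n 37C/5% CO2; fluorescence 405/460 nm; triamterene-equivalent units.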

Assay [8] in a line: qHTS assay to test for compound auto fluorescence at 590 nm (red) in HEK293 cells (AID 720679). The procedure, abridged:
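Intensity at 540nm excitation and 590nm emission is reported as Rose Bengal sodium-equivalent autofluorescence. Measurements followed overnight exposure (37C, 5% CO2) of HEK293 cells, 2,000 per well, to 23 nL compound.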

Assay [9] in a line: qHTS assay to test for compound auto fluorescence at 535 nm (green) in HEK293 cells (AID 720680).
Assay [10] in a line: qHTS assay to test for compound auto fluorescence at 460 nm (blue) in HEK293 cell free culture (AID 720681). The essentials: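 Test compounds were pinned into cell-free culture medium (DMEM with 10% FBS) and fluorescence was read directly at Ex/Em 405/460 nm. Signals were expressed as fluorescence equivalents of triamterene, with DMSO vehicle as control.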
Assay [11] can be described thus: qHTS assay to test for compound auto fluorescence at 535 nm (green) in HEK293 cell free culture (AID 720682). The procedure, abridged: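 Measurement is a direct plate read of green fluorescence (485 nm in, 535 nm out) after compound addition to serum-supplemented DMEM lacking cells, with fluorescein used to express intensities.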
Assay [12] in a line: qHTS assay to test for compound auto fluorescence at 590 nm (red) in HEK293 cell free culture (AID 720683). The essentials:
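Tox21 10K library compounds were pinned into cell-free DMEM with 10% FBS and fluorescence was read at excitation 540 nm. Activity is expressed as Rose Bengal sodium equivalency.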

Assay [13] is described as follows: qHTS assay to test for compound auto fluorescence at 590 nm (red) in HepG2 cell free culture (AID 720684). The essentials: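 Red fluorescence (540 nm excitation, 590 nm emission) was measured after compound transfer into cell-free MEM supplemented with 10% FBS. Values are equivalencies against Rose Bengal sodium.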
Assay [14] is described as follows: qHTS assay to test for compound auto fluorescence at 460 nm (blue) in HepG2 cell free culture (AID 720685). The essentials: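 Compound (23 nL) or DMSO pinned into cell-free MEM with 10% FBS; blue fluorescence read at 405/460 nm excitation/emission, expressed as auto-fluorescence equivalency to triamterene.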
Assay [15] is described as follows: qHTS assay to test for compound auto fluorescence at 535 nm (green) in HepG2 cell free culture (AID 720686).
The nature of assay [16]: qHTS assay to test for compound auto fluorescence at 460 nm (blue) in HepG2 cells (AID 720687). The essentials: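 Cells (2,000/well in MEM with 10% FBS) attached overnight at 37 C, then were exposed to compound or DMSO for 1 hr at 37 C, 5% CO2. Fluorescence read at Ex/Em 405/460 nm, expressed as triamterene-equivalent signal.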
Assay [17] deals with Glucocorticoid receptor (Homo sapiens) (UniProt P04150). The assay is described as follows: qHTS assay to identify small molecule agonists of the glucocorticoid receptor (GR) signaling pathway (AID 720691; active = well fitted activation curve with a large enough effect in the signal ratio in the repeat runs, not every such curve was filed as active; the % refers to the signal ratio). The essentials: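 qHTS in GR-bla HeLa cells: 4 h settling at 37 C/5% CO2, 18 h compound incubation at 37 C, 2 h LiveBLAzer B/G FRET substrate at room temperature, fluorescence intensity measured.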

For assay [18] the target is unchanged. The assay is described as follows: qHTS assay to identify small molecule antagonists of the glucocorticoid receptor (GR) signaling pathway (AID 720692; active = well fitted inhibition curve with a large enough effect in the signal ratio in the repeat runs, not every such curve was filed as active; the % refers to the signal ratio). The essentials:
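Inhibition of glucocorticoid signalling is measured in HeLa cells with a GRE-controlled beta-lactamase reporter; cells are co-treated with compound and 5 nM dexamethasone (final) for 18 h before FRET substrate readout.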

Assay [19] is described as follows: qHTS assay for small molecule agonists of the p53 signaling pathway - cell viability (AID 651633; calls by dose curve;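 note: p53RE-bla HCT reporter cells with a stable beta-lactamase p53 reporter; series mostly up to about 83 µM; nearly all actives have a fitted effect of over 30% in size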). The procedure, abridged: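 p53RE-bla cells, seeded at 4,000 per well and rested 5 h at 37 C/5% CO2, received compounds in DMSO for 16 h at 37 C. CellTiter-Glo was then added, and luminescence was read after 30 min at room temperature to gauge cytotoxicity.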
The nature of assay [20]: qHTS assay for small molecule disruptors of the mitochondrial membrane potential (AID 720635). Note: potency is the fitted concentration of half-maximal effect. The essentials: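 HepG2 cells (2,000/well) attached overnight at 37C, then took compound for 1 hr at 37C, 5% CO2. Mito-MPS dye was added for 30 min; fluorescence was read at 490/535 nm (monomers) and 540/590 nm (aggregates).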

Our source for the Potency and outcome values is PubChem BioAssay (Tox21).

Structures are written as SMILES. Inconclusive results are not listed. Active and inactive are the calls of the source. Unless noted, calls come from the whole dose curve; as a rule, active = well fitted curve in the direction sought with a large enough effect in the repeat runs; inconclusive = weak or mixed curves; inactive = no such curve, though single readings can be large; an effect the other way counts as inactive or inconclusive.

Chain of Glucocorticoid receptor (Homo sapiens) (P04150 whole entry, looked up): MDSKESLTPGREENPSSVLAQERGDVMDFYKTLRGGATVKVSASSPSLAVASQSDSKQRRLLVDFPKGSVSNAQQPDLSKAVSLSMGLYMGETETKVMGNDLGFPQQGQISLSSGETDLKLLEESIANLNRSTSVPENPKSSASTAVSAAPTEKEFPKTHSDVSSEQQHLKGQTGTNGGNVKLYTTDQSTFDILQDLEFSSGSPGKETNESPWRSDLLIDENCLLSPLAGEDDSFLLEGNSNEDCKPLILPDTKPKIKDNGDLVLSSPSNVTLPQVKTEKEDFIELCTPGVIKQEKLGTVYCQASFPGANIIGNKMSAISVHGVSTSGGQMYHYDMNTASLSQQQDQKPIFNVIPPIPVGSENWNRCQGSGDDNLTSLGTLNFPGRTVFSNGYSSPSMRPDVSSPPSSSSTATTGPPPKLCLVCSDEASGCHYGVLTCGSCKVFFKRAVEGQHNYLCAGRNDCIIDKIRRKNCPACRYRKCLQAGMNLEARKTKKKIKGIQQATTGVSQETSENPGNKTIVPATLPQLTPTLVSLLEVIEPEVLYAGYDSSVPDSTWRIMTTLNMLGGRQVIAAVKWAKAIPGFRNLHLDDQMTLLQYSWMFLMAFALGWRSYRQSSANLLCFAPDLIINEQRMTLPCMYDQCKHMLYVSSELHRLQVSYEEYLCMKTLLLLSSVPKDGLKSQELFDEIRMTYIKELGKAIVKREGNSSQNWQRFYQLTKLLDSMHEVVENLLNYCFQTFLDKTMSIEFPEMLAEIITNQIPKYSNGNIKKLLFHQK

For the molecule `COc1cc2c(cc1OC)[C@@]13CCN4CC5=CCO[C@H]6CC(=O)N2[C@H]1[C@H]6[C@H]5C[C@H]43`, the Potency result in assay [1], in assay [2], in assay [3] and in assay [4] was “inactive” throughout. Further, the result in assay [5], in [6], in [7], in assay [8], in [9] and in assay [10] was inactive. The result in [11], in assay [12], in assay [13], in assay [14], in assay [15] and in [16] was inactive.

Turning to `COc1ccc(C(=O)N2CCCC2=O)cc1`, the Potency entry in [1], in assay [2], in assay [3] and in assay [18] was “inactive” throughout. Further, the result in assay [5], in assay [6], in assay [7], in [8], in [9] and in assay [10] was inactive. For the same molecule, the molecule was called inactive in assay [11], in [12], in [13], in [14], in assay [16] and in assay [17].

For the molecule `O=C(N[C@H]1CN2CCC1CC2)c1cc2ccoc2cn1`, the Potency entry in assay [1], in assay [2], in assay [19], in [4] and in assay [18] was “inactive” throughout. In addition, the molecule was classed as inactive in assay [5], in assay [6], in assay [7], in assay [8], in [9] and in assay [10]. In addition, the molecule was called inactive in assay [11], in assay [12], in [13], in assay [14], in [15] and in assay [16]. Besides, the outcome in assay [17] was inactive.

Regarding `CC(=O)CC(c1ccc(Cl)cc1)c1c(O)c2ccccc2oc1=O` (stereo not given), the Potency result in [1], in [2], in [3], in [4] and in assay [18] was “inactive” throughout. Also, the Potency in [20] was 32.1 µM (active). Further, the molecule was classed as inactive in [5], in assay [6], in assay [7], in [8], in assay [9] and in assay [10]. Also, the call in assay [11], in assay [12], in assay [13], in [15], in [16] and in assay [17] was inactive.

Consider `CCN(CC)c1nc(C)cc(OP(=S)(OC)OC)n1`, for which the Potency entry in assay [1], in assay [2], in [3] and in [18] was “inactive” throughout. Also, the result in assay [5], in assay [6], in assay [7], in assay [8], in assay [10] and in [11] was inactive. Also, the molecule was classed as inactive in [12], in assay [13], in assay [15], in assay [16] and in assay [17].

As to `CN1C[C@@H](NS(=O)(=O)N(C)C)C[C@@H]2c3cccc4c3c(cn4C)C[C@H]21`, the Potency result in assay [1], in assay [2], in assay [4], in assay [20] and in assay [18] was “inactive” in each case. Moreover, the molecule was classed as inactive in assay [5], in assay [6], in assay [8], in assay [10], in [11] and in assay [12]. In addition, the molecule was classed as inactive in assay [13], in assay [14], in assay [15], in [16] and in assay [17].

Consider `COc1cc(OC)nc(Oc2cccc(Oc3nc(OC)cc(OC)n3)c2C(=O)O)n1`, for which the Potency result in assay [1], in assay [2], in [3] and in [4] was “inactive” throughout. The molecule was called inactive in [5], in assay [6], in assay [7], in [8], in assay [9] and in assay [10]. Also, the result in assay [11], in [12], in assay [13], in assay [15] and in [16] was inactive.

For `CN/C(=N\[N+](=O)[O-])NCC1CCOC1` (stereo not given), the Potency result in [1], in assay [19] and in assay [4] was “inactive” in each case. Besides, the molecule was called inactive in assay [5], in assay [6], in assay [7], in [8], in assay [10] and in assay [11]. Besides, the outcome in assay [12], in [13], in [14], in [15], in assay [16] and in assay [17] was inactive.

For the molecule `CCOP(=S)(OCC)Oc1ncn(-c2ccccc2)n1`, the Potency result in assay [2], in [19], in assay [3] and in assay [4] was “inactive” throughout. Further, the Potency in assay [20] was 6.86 µM (active). For the same molecule, the outcome in assay [5], in assay [6], in assay [7], in [8], in assay [9] and in assay [10] was inactive. Moreover, the molecule was called inactive in assay [11], in assay [12], in [13], in [14], in assay [15] and in [16].

For `CCCCCCI`, the Potency entry in assay [1], in [2], in [3] and in [20] was “inactive” throughout. In addition, the result in assay [5], in assay [6], in assay [7], in [8], in assay [9] and in assay [10] was inactive. Besides, the result in assay [11], in [12], in assay [13], in assay [14], in [15] and in assay [16] was inactive.

`C[C@]1(O)CC[C@H]2[C@@H]3CCC4=CC(=O)CC[C@]4(C)[C@@]3(F)[C@@H](O)C[C@@]21C`: the Potency result in [1], in assay [2], in assay [3], in assay [4] and in [20] was “inactive” throughout. Also, the result in [5], in assay [6], in [7], in [8], in assay [9] and in [10] was inactive. The call in assay [11], in assay [12], in [13], in assay [14], in [15] and in [16] was inactive. In assay [17], the molecule was called inactive.

`COC(=O)COc1ccc(Cl)cc1Cl`: the Potency result in assay [1], in assay [3] and in [4] was “inactive” throughout. For the same molecule, the result in assay [5], in assay [6], in [7], in [8], in assay [10] and in assay [11] was inactive. Further, the molecule was classed as inactive in [12], in assay [13], in [14], in assay [15] and in assay [16].

With `CNC(=O)Oc1ccc(N(C)C)c(C)c1`, the Potency entry in assay [1], in [2], in assay [3], in assay [4] and in assay [18] was “inactive” each time. Further, the result in assay [5], in assay [6], in assay [7], in [8], in assay [9] and in assay [10] was inactive. The call in assay [11], in [12], in assay [13], in assay [14], in assay [15] and in assay [16] was inactive. Also, the outcome in assay [17] was inactive.

Regarding `CC(C)(C)NCC(O)c1cc(Cl)c(N)c(Cl)c1` (stereo not given), in assay [1], the Potency is 1.33 µM (active). Further, the Potency entry in assay [19], in assay [3] and in assay [4] was “inactive” throughout. The outcome in assay [5], in assay [6], in assay [7], in [8], in assay [9] and in assay [10] was inactive. For the same molecule, the call in [11], in assay [12], in assay [13], in assay [14] and in assay [16] was inactive.

Regarding `Cc1ncc(CNC(=O)N(CCCl)N=O)c(N)n1`, the Potency result in assay [1], in assay [2], in [3], in assay [4], in [20] and in assay [18] was “inactive” each time. For the same molecule, the outcome in [5], in assay [6], in [7], in [8], in assay [9] and in [10] was inactive. The result in assay [11], in assay [12], in assay [13], in assay [15], in assay [16] and in assay [17] was inactive.
